Compound activity: PubChem, National Center for Advancing Translational Sciences (NCATS)
A selection: hits, their analogues and other compounds. The true share with any hit is near 10%.
HP1b chromo inh – blocks HP1-beta chromodomain binding to methylated histone tails | P83916 | AlphaScreen HP1-beta / biotin-H3K9me3 peptide binding | Potency, µM (titrated, usually from 114 µM), for inactives: at the highest dose activity change, negative = inhibition, hits mostly inhibitors | actives 0.56% (n = 390,000) | AID 540317; further: potency means the concentration at half of the fitted maximal effect; nearly all actives have a fitted effect of over 70% in size
Target sequence (P83916 whole entry, looked up): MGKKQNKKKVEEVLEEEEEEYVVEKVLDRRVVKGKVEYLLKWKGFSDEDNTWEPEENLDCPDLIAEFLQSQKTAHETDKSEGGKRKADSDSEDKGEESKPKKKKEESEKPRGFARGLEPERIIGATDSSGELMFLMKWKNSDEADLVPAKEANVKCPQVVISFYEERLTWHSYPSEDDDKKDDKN
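AlphaScreen: HP1-beta (50 nM) preformed 30 min with biotin-H3(1-18)K9me3 peptide (50 nM) in PBS pH 7.4, 0.01% Tween-20. Compound added for 30 min at RT, then streptavidin donor/nickel chelate acceptor beads (10 ug/mL) for 30 min.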
CtBP-E1A blk – blocks the CtBP interaction with E1A; AlphaScreen GST-E1A/His-CtBP binding, 1536-well; stronger effect = lower value; activity change, % (test concentration not listed); actives 0.49% (n = 340,000); AID 651724; in the data active means activity change below about -65%; inconclusive means mostly about -30% to -63%; further: on the % scale 0 is the no-effect control and ±100 the full control effect
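Homogeneous bead-based format: GST-tagged E1A captured on glutathione donor beads, His-tagged CtBP on nickel acceptor beads; compounds precede bead addition by 2 h at 37 °C.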
G9a inh – blocks human histone lysine methyltransferase G9a; actives 8.8% (n = 350,000); G9a H3K9 monomethylation, AlphaScreen, 2 h; Potency, µM (top dose mostly 102 µM), without a hit: at the highest dose activity, negative = inhibition, hits mostly inhibitors; AID 504332; Q96KQ7; further: potency means the concentration at half of the fitted maximal effect; on the % scale 0 is the no-effect control and ±100 the full control effect; nearly all actives have a fitted effect of over 75% in size
Target sequence (Q96KQ7 913-1193 limits assumed): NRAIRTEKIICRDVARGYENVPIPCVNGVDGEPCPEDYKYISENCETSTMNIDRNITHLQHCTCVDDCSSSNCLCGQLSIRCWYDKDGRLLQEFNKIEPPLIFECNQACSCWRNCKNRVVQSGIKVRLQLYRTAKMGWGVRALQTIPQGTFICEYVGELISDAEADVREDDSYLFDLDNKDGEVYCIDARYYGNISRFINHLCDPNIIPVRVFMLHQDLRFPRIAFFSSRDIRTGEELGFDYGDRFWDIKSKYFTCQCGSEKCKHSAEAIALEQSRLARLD
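G9a (20 nM) preincubated 15 min RT with compounds, then 500 nM biotinylated H3K9 peptide and 20 uM SAM added; 2 h RT reaction. Monomethyl-H3K9 product detected by AlphaScreen with anti-H3K9me1 antibody, streptavidin donor and anti-rabbit IgG acceptor beads.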
Six1-Eya2 inh – blocks human Six1 binding to Eya2; actives 0.56% (n = 360,000); activity change, % (concentration not given with the values); Q15475+O00167; AlphaScreen GST-Six1/His-Eya2 binding, biochemical; stronger effect = lower value; in the data active means activity change below about -65%; inconclusive means mostly about -30% to -63%; further: on the % scale 0 is the no-effect control and ±100 the full control effect
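AlphaScreen with GST-Six1 and His-Eya2 (5X mix: 250 nM and 500 nM), glutathione donor and nickel acceptor beads; buffer 50 mM Tris pH 8.0, 300 mM NaCl, 1 mM TCEP; 1 h at 37 C in the dark.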
JMJD2A Tudor – JMJD2A Tudor domain (human) inhibition. AlphaScreen JMJD2A-Tudor / H3K4me3 peptide binding. O75164. actives 4.4% (n = 390,000). Potency, µM (highest dose often 114 µM), for the others: at the top dose activity change, negative = inhibition, hits mostly inhibitors; further: potency means the concentration at half of the fitted maximal effect; on the % scale 0 is the no-effect control and ±100 the full control effect; nearly all actives have a fitted effect of over 50% in size
BAZ2B block – inhibitors of human BAZ2B bromodomain. Potency, µM (series often up to 114 µM), for the others: at the highest dose activity change, negative = inhibition, actives largely listed as inhibitors. AID 504333. AlphaScreen BAZ2B-H3K14Ac peptide displacement. actives 4.4% (n = 360,000); further: potency means the concentration at half of the fitted maximal effect; on the % scale 0 is the no-effect control and ±100 the full control effect; nearly all actives have a fitted effect of over 60% in size
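Complex of BAZ2B and biotin-H3K14Ac (50 nM apiece) forms over 30 min at RT, then faces library compounds up to 110 uM for another 30 min; AlphaScreen beads added, 20 min dark incubation, luminescence read.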
Active calls of the source: *; ? = inconclusive; . = no result shown; ! = a repeat was not active; [ ] = remark or other dose. Unless noted, the call rests on the fitted dose curve; in most records, active means well fitted inhibition curve with a large enough effect; inconclusive means small, poorly fitted or top-dose-only effect; inactive means no such curve, though single readings can be large or run the other way.

SMILES	HP1b chromo inh	CtBP-E1A blk	G9a inh	Six1-Eya2 inh	JMJD2A Tudor	BAZ2B block
Cc1ccc([N+](=O)[O-])cc1S(=O)(=O)NCCc1cn2ccccc2n1	29%	-8	.	-3	-15%	-23%
O=c1c(C(c2ccccc2)c2c(O)nc3n(c2=O)CCS3)c(O)nc2n1CCS2	28%	7	40µM*	2	5%	-5%
COc1ccc(OC)c(NC(=O)CCc2c(C)nc3c(c(C)nn3C(C)(C)C)c2C)c1	16%	.	-3%[59 µM]	.	-26%	-27%
CN1C(=O)C(=O)/C(=C(/O)c2ccc(Br)cc2)C1c1ccc(Cl)cc1 (configuration not stated)	37%	-2	-2%[0.501 µM]	0	-15%	-16%
Cc1cccn2c(=O)c(C=C(C#N)C#N)c(N3CCN(c4ccccc4)CC3)nc12	-7%	-17	?	?	?	?
Oc1ccc(OCc2ccccc2)cc1	.	.	2%[21.5 µM]	.	.	.
CC(C)CSc1n[nH]c(N)n1	0%	-5	13%	8	-14%	-7%
COc1ccccc1/C=N\NC(=O)c1c(C)nc2ccc(Cl)cn12	22%	-13	0%[59 µM]	-2	-6%	11%
O=C(c1ccccc1F)N1CCN(CC2CC3C=CC2C3)CC1 (configuration not stated)	?	7	?	8	4µM*	56µM*
Cc1oc2ccc(O)c(CN3CCCC(C)C3)c2c1C(=O)Nc1ccccc1 (configuration not stated)	32%	.	5%[59 µM]	.	-16%	-11%
Nc1ccc2nc(SCc3cccc(F)c3)sc2c1	-7%	2	45µM*	-14	-33%	.
CCOc1ccc(/C=C/c2nc(C#N)c(NCCc3ccccc3)o2)cc1	8%	.	2%[59 µM]	.	-16%	-20%
CCN(CC)S(=O)(=O)c1ccc2c(c1)N(CC(=O)NCCc1ccccc1)C(=O)CO2	12%	.	-5%[59 µM]	.	-18%	-13%
O=C(O)CSc1cc(C(=O)c2ccccc2O)cn2c(=O)c3c(-c4ccccc4)csc3nc12	-14%[57 µM]	.	?	-15	56µM*	.
CC(=O)N1CCc2cc([N+](=O)[O-])ccc21	25%	10	.	-1	-6%	.
O=C1C2=C(Nc3ccccc3SC2c2c(F)cccc2Cl)c2ccccc21 (configuration not stated)	?	.	?	.	13µM*	.
COC(=O)c1ccc2[nH]c3c(c2c1)CC(C)CC3 (configuration not stated)	-15%	.	.	-3	?	25µM*
CN(C)CCCN1c2ccccc2Sc2ccccc21	24%	-20	45µM*!	-16	-14%	?
COc1ccccc1N/N=C/c1ccc2c(c1)OCO2	-23%	.	7.1µM*	-8	?	?
CCOc1ccc(-c2cc(C(=O)N3CCN(c4ccc(C)cc4)C(C)C3)c3ccccc3n2)cc1 (configuration not stated)	3%	.	-35%[59 µM]	.	?	?
CCOc1ccccc1NC(=O)N(Cc1ccc(F)cc1)C1CCN(CC)CC1	24%	.	-33%[59 µM]	.	-9%	-11%
O=C(CSc1nc2ccccc2c(=O)n1Cc1ccc(Cl)cc1)NCc1cccs1	18%	.	7%[59 µM]	-2	-11%	-2%
C#CCOCCOCCOCCNc1nc(N2CCN(C(=O)C([C@@H](C)O)n3cc([C@@H](N)CCCCN)nn3)CC2)nc(N2CCN(C(=O)[C@H](CCCN=C(N)N)n3cc(C(N)[C@@H](C)CC)nn3)CC2)n1 (some centres not stated)	19%	-10	.	-1	56µM*	.
COc1ccccc1N1CCN(C(=O)CSc2nc(-c3ccc(C(C)C)cc3)no2)CC1	27%	.	?	.	-21%	-11%
